Among the data in the supplement of paper PMC7156485 are cell number and H1.0 immunofluorescence intensity values, retold here.

Where “and” joins values, the source holds several entries; their conditions need not be identical. Equal values may be shown once. ± gives the standard deviation of the averaged measurements.

Holding throughout (settings): concentration: 10 µM; 24 h
Assay [1] relates to HCC1569. The experiment in a line: cell number relative to DMSO (% of DMSO); higher = more cells (less growth inhibition / toxicity). The essentials: (§1)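 Compounds were applied at 10 µM for 24 h at 37 °C, in triplicate, to HCC1569 and TDF cells. The cells were then fixed and stained for H1.0, and nuclei were counterstained with DAPI. Nuclear H1.0 intensity or cell number is reported relative to the plate control as a percent, taking the median of replicates. Smoothing for positional effects was applied to HCC1569 values only.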

Assay [2] concerns TDF. The description is as above. The essentials:
as §1

The subject of assay [3] is TDF. Nature of the assay: H1.0 immunofluorescence intensity relative to DMSO (% of DMSO); higher = stronger H1.0 induction, active = 120 or more. The method in brief: as §1
Assay [4] concerns HCC1569. The experiment in a line: H1.0 immunofluorescence intensity relative to DMSO (% of DMSO); higher = stronger H1.0 induction, active = 140 or more. The method in brief: as §1
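Throughout, for H1.0 immunofluorescence intensity relative to DMSO: TDF is a line of transformed human dermal fibroblasts of mesenchymal origin.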
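Throughout, for cell number relative to DMSO: TDF denotes transformed human dermal fibroblasts of mesenchymal origin.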

Turning to `Cc1ccc(Cl)c(Nc2ccccc2C(=O)[O-])c1Cl.[Na+]` [sodium 2-(2,6-dichloro-3-methylanilino)benzoate], the cell number in assay [1] amounted to 99.4; in assay [2] it was 111. The H1.0 immunofluorescence intensity is 97.9 (inactive) in assay [3] and 102 (inactive) in assay [4].

`Cn1cnc2c(NC3CCCC3)ncnc21` [N6-Cyclopentyl-9-methyladenine]: the cell number in assay [1] was found to be 76.8; in assay [2], 98.1. Also, the H1.0 immunofluorescence intensity in assay [3] is 97.3 (inactive); in assay [4] it was 159 (active).

On to `CN(C)c1ccccc1CN1CCCN(Cc2ccccc2N(C)C)C1c1ccncc1`, for which the cell number in assay [1] is 83.9; in assay [2], 65.2. The figures for the H1.0 immunofluorescence intensity in assay [3] and in assay [4] were 109 (inactive) and 137 (inactive), respectively.

As to `NS(=O)(=O)Cc1noc2ccccc12` [Zonisamide], the values for the cell number in assay [1] and in assay [2] were 101 and 94.5, respectively. For the same molecule, the H1.0 immunofluorescence intensity is 96 (inactive) in assay [3] and 90.5 (inactive) in assay [4].

In the case of `O=c1ccc2cc3ccoc3cc2o1` [7H-furo[3,2-g]chromen-7-one], the cell number is 96.4 in assay [1] and 105 in assay [2]. The H1.0 immunofluorescence intensity is 90.3 (inactive) in assay [3] and 93.5 (inactive) in assay [4].

Regarding `CCCCCCCCCCCC1N[C@H](C(=O)O)CS1` (stereo partly drawn) [(4R)-2-undecyl-1,3-thiazolidine-4-carboxylic acid], the cell number in assay [1] was determined as 98.7; in assay [2] it was 105. The H1.0 immunofluorescence intensity in assay [3] was 95.5 (inactive); in assay [4], 96.9 (inactive).

Regarding `Cc1ccccc1N1C(=O)c2cc(S(N)(=O)=O)c(Cl)cc2NC1C` (configuration not stated) [Metolazone], the values for the cell number in assay [1] and in assay [2] were 104 and 110, respectively. Besides, the H1.0 immunofluorescence intensity in assay [3] is 89.8 (inactive); in assay [4], 91.1 (inactive).

As for `CCC(CO)Nc1nc(NCc2ccc(-c3ccccn3)cc2)c2ncn(C(C)C)c2n1` [CR8, (S)-Isomer], the values for the cell number in assay [1] and in assay [2] were 52.6 and 23.5, respectively. Moreover, the H1.0 immunofluorescence intensity in assay [3] was 124 (active); in assay [4] it was 128 (inactive).

As to `Nc1ccn(C2CCC(CO)O2)c(=O)n1` (configuration not stated) [2',3'-dideoxycytidine], the cell number in assay [1] is 99.7; in assay [2], 102. In addition, the H1.0 immunofluorescence intensity in assay [3] was 89.2 (inactive); in assay [4], 87.7 (inactive).

Consider `COCCc1ccc(OCC(O)CNC(C)C)cc1` (configuration not stated) [Metoprolol], for which the cell number in assay [1] worked out at 104; in assay [2], 99.5. Further, the values for the H1.0 immunofluorescence intensity in assay [3] and in assay [4] were 102 (inactive) and 104 (inactive), respectively.

On to `CC1(C)CCC2=C(O1)c1ccccc1C(=O)C2=O` [beta-Lapachone], for which the cell number was 59.7 ± 36 in assay [1] and 25.4 ± 9.7 in assay [2]. Also, the results for the H1.0 immunofluorescence intensity in assay [3] and in assay [4] were 114 (inactive) and 111 (inactive), respectively.

`Br.CN1CCc2c(cc(O)c(O)c2Cl)C(c2cccc(Cl)c2)C1` (configuration not stated): the cell number in assay [1] was 89.6; in assay [2] it was 81.1. For the same molecule, the H1.0 immunofluorescence intensity in assay [3] is 91.9 (inactive); in assay [4] it was 112 (inactive).

Regarding `O=C1OC(=CBr)CCC1c1cccc2ccccc12` (configuration not stated) [Bromoenol lactone], the cell number in assay [1] was 97.3; in assay [2], 100. The H1.0 immunofluorescence intensity in assay [3] is 94.5 (inactive); in assay [4] it was 112 (inactive).

In the case of `Cc1ccc(C(=CCN2CCCC2)c2ccccn2)cc1.Cl` [Trans-triprolidine.HCl], the cell number in assay [1] was 100; in assay [2] it was 95.5. Further, the H1.0 immunofluorescence intensity in assay [3] was 99 (inactive); in assay [4], 110 (inactive).

On to `O=C1Nc2ccc(I)cc2C1=Cc1cc(Br)c(O)c(Br)c1`, for which the cell number in assay [1] is 98.5 and 105; in assay [2], 103. Moreover, the H1.0 immunofluorescence intensity in assay [3] was 93.5 (inactive) and 85.7 (inactive); in assay [4], 110 (inactive) and 83.8 (inactive).

For `CCCCN1CCC(COC(=O)c2cc(Cl)c(N)c3c2OCCO3)CC1.Cl`, the cell number in assay [1] stood at 102; in assay [2] it was 108. The values for the H1.0 immunofluorescence intensity in assay [3] and in assay [4] were 97.7 (inactive) and 104 (inactive), respectively.

Consider `O=C(CCCCCCC(=O)Nc1ccccc1)NO`, for which the cell number in assay [1] is 101; in assay [2] it was 95.7. The H1.0 immunofluorescence intensity in assay [3] was 121 (active); in assay [4], 100 (inactive).

Consider `CN1CCN(C2Cc3ccccc3Sc3ccc(Cl)cc32)CC1.O=C(O)C=CC(=O)O` (configuration not stated) [Clorotepine maleate], for which the cell number in assay [1] was determined as 98.5; in assay [2], 102. Besides, the H1.0 immunofluorescence intensity in assay [3] was 106 (inactive); in assay [4] it was 118 (inactive).

Take `O=C1Nc2cc(Br)ccc2C1=C1N=c2ccccc2=C1NO` [(2'Z,3'E)-6-Bromoindirubin-3'-oxime]: the cell number in assay [1] amounted to 54.7; in assay [2], 61.4. For the same molecule, the H1.0 immunofluorescence intensity in assay [3] is 118 (inactive); in assay [4] it was 171 (active).

Turning to `CC(=O)OCC1=C(C(=O)[O-])N2C(=O)C(NC(=O)Cc3cccs3)C2SC1.[Na+]` (configuration not stated) [Cephalothin sodium], the cell number in assay [1] worked out at 100; in assay [2] it was 113. For the same molecule, the H1.0 immunofluorescence intensity in assay [3] was 89.4 (inactive); in assay [4] it was 89.2 (inactive).

`Nc1nc(Cl)nc2c1ncn2C1OC(COP(=O)([O-])OP(=O)([O-])OP(=O)([O-])[O-])C(O)C1O.[Na+].[Na+].[Na+].[Na+]` (configuration not stated) [2-Chloroadenosine triphosphate tetrasodium]: the figures for the cell number in assay [1] and in assay [2] were 102 and 99, respectively. Moreover, the H1.0 immunofluorescence intensity in assay [3] was 89.5 (inactive); in assay [4] it was 83.9 (inactive).

Regarding `CCCOC(=O)c1c(-c2ccccc2)nc(CC)c(C(=O)SCC)c1CCC`, the cell number in assay [1] came to 102; in assay [2], 90.7. Besides, the H1.0 immunofluorescence intensity in assay [3] was 93.7 (inactive); in assay [4], 96.3 (inactive).

Regarding `CC(O)(P(=O)([O-])O)P(=O)([O-])O` [Etidronate], the cell number in assay [1] was 101; in assay [2] it was 106. The H1.0 immunofluorescence intensity in assay [3] is 102 (inactive); in assay [4], 111 (inactive).
